# In PubChem BioAssay:
# Records with an inconclusive call do not appear. Activity calls are given as the source filed them.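 How the source made its calls, unless noted: active means binding below the plate cutoff, the plate median minus 3 SD, with a reading above zero; inconclusive means below the plate cutoff but reading exactly zero; inactive means the rest.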
# Experiments:
# [1] = yeast TOR pathway RPL19A-GFP modulators, primary screen, cell-based, S. cerevisiae, multiplex flow cytometry (AID 1862; in the data active means percent of DMSO control GFP below about 86%;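 further: lower values mimic rapamycin by blocking the RPL19A rise seen in DMSO cells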); conditions: S. cerevisiae RPL19A-GFP strain, flow cytometry fluorescence, 3 h; at 10 µM; stronger effect = lower value
# [2] = modulators of MEP2-GFP levels in yeast, primary screen, S. cerevisiae, multiplex flow cytometry (AID 1867;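 active means GFP response, as percent of the DMSO control, above the screen-wide mean plus 3 SD, about 139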;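 further: median GFP channel fluorescence of barcode-gated MEP2-GFP cells measured by flow cytometry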); conditions: S. cerevisiae MEP2-GFP strain, 3 h, at 10 µM, stronger effect = higher value, 100% means same as DMSO wells
# [3] = modulators of CIT2-GFP expression in yeast, primary screen, S. cerevisiae, GFP fusion, multiplex flow cytometry (AID 1870;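 active means percent response above a set limit, the screen-wide mean plus 3 SD, cut at about 130% in these data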;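 further: barcoded CIT2-GFP strain pooled with four other GFP strains with rapamycin as positive control; median GFP fluorescence per well over plate mean of DMSO wells so 100% = DMSO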); conditions: 3 h, at 10 µM, stronger effect = higher value
# [4] = modulators of LAP4-GFP expression in yeast, primary screen, S. cerevisiae, multiplex flow cytometry (AID 1873;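 active means GFP signal, as percent of the solvent control, above the screen mean plus 3 SD, about 149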); conditions: 3 h, at 10 µM, stronger effect = higher value
# [5] = modulators of AGP1-GFP expression in yeast TOR pathway, primary screen, cell-based, multiplex flow cytometry, S. cerevisiae (AID 1887;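 active means GFP signal above the screen-wide mean plus 3 SD, that is over about 124.5% of the solvent control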;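 further: AGP1-GFP fusion strain of S. cerevisiae within a five-strain barcoded multiplex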); conditions: 3 h, at 10 µM, stronger effect = higher value
# [6] = inhibitors of CD8+ T cell-vesicle binding, pilot screen, LFA-1/ICAM-1 modulator project, MLPCN validation set, flow cytometry (AID 2523;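 active means response below a set limit, under 55% cells CD8-positive and vesicle-bound, and CD8 cells' 90th-percentile brightness under 279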;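 on vesicle binding response: mean PE anti-B7-1 fluorescence of CD8+ cells relative to row control; 100% = QL9-loaded vesicles with DMSO vehicle in the same plate row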); conditions: 2C mouse CD8+ T cells, at 7 µM, stronger effect = lower value; double positive events: measured here: CD8+/vesicle+ event percentage
# [7] = molecular target: Integrin beta-1 (Homo sapiens) + Integrin alpha-4 (Homo sapiens) (UniProt P13612+P05556); test: inhibition of HUTS-21 binding to VLA-4, pilot screen, VLA-4 allosteric modulator project, U937 cells, HUTS-21 mAb, flow cytometry, validation set (AID 2674;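 active means inhibition above 50%, about 3 SD of the validation set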;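 further: antibody binding induced by the VLA-4 ligand LDV present at three times its Kd; 0% = LDV ligand with antibody and no compound and 100% = antibody without LDV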); conditions: HUTS-21 LIBS mAb binding, at 6.7 µM, stronger effect = higher value, binding induced by LDV ligand
# Chain of Integrin beta-1 (Homo sapiens) + Integrin alpha-4 (Homo sapiens) (P05556 whole entry, looked up): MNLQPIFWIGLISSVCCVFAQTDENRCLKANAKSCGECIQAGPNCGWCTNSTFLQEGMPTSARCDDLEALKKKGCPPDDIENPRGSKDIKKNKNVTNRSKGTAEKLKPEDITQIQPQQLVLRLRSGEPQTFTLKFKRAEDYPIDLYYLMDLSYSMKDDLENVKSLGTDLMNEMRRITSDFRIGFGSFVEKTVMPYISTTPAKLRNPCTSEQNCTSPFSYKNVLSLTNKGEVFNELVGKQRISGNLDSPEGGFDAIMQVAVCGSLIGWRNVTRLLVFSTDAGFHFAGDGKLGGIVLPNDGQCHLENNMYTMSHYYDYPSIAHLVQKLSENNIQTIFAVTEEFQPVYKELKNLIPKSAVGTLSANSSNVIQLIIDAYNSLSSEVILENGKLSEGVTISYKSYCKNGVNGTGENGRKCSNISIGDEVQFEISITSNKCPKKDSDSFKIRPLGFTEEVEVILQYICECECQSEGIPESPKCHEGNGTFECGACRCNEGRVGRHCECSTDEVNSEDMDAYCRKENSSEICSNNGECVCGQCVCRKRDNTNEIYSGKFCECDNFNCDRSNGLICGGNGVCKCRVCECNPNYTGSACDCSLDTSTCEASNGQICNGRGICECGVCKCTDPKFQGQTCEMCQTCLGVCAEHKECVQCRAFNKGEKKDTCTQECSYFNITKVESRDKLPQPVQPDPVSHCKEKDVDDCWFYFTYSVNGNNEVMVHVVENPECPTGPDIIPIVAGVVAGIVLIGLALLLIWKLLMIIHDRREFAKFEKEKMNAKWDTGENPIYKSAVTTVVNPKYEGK
# Chain of Integrin beta-1 (Homo sapiens) + Integrin alpha-4 (Homo sapiens) (P13612 whole entry, looked up): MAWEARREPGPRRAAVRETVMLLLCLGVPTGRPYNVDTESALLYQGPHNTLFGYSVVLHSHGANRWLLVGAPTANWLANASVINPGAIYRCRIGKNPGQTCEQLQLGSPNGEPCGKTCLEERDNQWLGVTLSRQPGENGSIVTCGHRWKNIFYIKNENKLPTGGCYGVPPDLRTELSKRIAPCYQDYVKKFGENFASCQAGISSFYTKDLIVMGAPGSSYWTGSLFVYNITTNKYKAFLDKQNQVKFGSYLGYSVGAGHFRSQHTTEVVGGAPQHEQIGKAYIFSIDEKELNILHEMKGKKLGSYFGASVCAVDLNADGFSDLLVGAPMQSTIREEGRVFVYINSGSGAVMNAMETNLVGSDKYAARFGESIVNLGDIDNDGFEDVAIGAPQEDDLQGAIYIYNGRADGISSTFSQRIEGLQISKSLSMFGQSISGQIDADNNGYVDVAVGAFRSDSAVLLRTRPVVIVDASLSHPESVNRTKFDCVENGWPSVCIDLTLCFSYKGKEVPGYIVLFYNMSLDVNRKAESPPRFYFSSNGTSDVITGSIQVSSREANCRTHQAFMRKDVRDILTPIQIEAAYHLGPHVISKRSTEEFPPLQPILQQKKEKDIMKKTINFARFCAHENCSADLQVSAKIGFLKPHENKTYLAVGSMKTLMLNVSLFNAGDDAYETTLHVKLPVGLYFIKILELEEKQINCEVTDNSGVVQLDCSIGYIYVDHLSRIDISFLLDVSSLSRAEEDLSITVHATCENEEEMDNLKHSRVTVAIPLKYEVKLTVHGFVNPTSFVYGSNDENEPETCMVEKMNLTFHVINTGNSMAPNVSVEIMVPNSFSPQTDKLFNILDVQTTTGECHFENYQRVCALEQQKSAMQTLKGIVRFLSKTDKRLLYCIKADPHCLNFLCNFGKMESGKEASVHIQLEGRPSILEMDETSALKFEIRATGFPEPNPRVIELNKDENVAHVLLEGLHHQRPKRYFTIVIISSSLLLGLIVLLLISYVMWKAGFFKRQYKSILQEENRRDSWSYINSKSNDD
# [8] = superoxide lowering in aged yeast cells, pilot screen, validation compound set (AID 2706;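 active means superoxide response below 65% of plate, a cut near 3 SD across the whole screen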;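 further: yeast exposed to compound for one week at 30 degrees C before staining; 100% = mean of all compound wells on the same plate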); conditions: S. cerevisiae aging, superoxide DHE fluorescence; at 10 µM; stronger effect = lower value
# [9] = molecular target: Beta-adrenergic receptor kinase 1 (Homo sapiens) (UniProt P25098); test: GRK2 binders displacing RNA aptamer, biochemical, validation, human GRK2, bead flow cytometry (AID 488806;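 active means aptamer binding inhibition above 30%, about 3 SD of noise from non-fluorescent compounds; inactive means inhibition at or below 30%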); conditions: bead-bound GRK2, FAM-aptamer displacement, at 10 µM, stronger effect = higher value
# Chain of Beta-adrenergic receptor kinase 1 (Homo sapiens) (P25098 whole entry, looked up): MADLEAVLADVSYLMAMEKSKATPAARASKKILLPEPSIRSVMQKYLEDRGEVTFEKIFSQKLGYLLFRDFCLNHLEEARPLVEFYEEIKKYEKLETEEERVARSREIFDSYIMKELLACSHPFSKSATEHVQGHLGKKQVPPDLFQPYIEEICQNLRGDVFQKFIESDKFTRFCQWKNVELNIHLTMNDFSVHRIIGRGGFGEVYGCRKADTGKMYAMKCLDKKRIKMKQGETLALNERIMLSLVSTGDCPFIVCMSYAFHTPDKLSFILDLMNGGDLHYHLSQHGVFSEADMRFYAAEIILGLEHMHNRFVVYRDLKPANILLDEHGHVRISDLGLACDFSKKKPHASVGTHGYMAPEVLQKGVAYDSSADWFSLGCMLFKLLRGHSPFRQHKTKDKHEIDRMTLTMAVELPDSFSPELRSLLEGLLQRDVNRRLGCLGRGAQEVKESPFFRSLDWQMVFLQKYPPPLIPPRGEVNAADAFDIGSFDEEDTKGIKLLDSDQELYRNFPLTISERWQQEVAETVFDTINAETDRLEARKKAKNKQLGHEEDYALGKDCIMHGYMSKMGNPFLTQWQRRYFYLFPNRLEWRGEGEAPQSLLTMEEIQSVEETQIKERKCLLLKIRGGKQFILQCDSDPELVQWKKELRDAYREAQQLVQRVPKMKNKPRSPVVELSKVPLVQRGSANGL
# [10] = molecular target: Beta-2 adrenergic receptor (Homo sapiens) (UniProt P07550); test: beta2AR agonists driving receptor internalization, pilot screen, cell-based, FAP fluorogen, flow cytometry, validation set (AID 504459;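 active means percent response above 42, roughly 3 SD of non-fluorescent test compounds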;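 further: agonist-driven loss of surface beta2AR via internalization measured by FAP dye flow cytometry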); conditions: Am2.2-beta2AR cells, FAP surface receptor flow cytometry; at 10 µM; stronger effect = higher value
# Chain of Beta-2 adrenergic receptor (Homo sapiens) (P07550 whole entry, looked up): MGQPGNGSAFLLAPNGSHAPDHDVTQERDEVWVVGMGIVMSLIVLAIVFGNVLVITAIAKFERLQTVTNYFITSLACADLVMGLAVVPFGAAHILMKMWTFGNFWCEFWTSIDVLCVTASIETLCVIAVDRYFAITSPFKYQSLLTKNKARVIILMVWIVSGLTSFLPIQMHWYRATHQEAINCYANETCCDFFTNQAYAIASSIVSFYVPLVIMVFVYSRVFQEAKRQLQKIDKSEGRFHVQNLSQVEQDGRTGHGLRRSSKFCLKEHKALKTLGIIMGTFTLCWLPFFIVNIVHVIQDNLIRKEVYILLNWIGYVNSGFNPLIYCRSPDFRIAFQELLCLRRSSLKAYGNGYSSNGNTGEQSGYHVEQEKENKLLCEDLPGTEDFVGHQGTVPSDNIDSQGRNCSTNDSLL
# [11] = molecular target: AP-2 complex subunit beta (Homo sapiens) (UniProt P63010); test: inhibitors of arrestin peptide binding to AP2, pilot screen, biochemical, validation set, GST-AP2 beads, flow cytometry (AID 504541;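 active means inhibition above 54%, about 3 SD of non-fluorescent compounds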;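 further: AP2 carries R879A mutation and is captured from E. coli lysate; bead-bound FITC arrestin peptide fluorescence measuring arrestin peptide binding to AP2; 0% = DMSO wells and 100% = excess unlabeled arrestin peptide control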); conditions: FITC arrestin peptide, at 10 µM, stronger effect = higher value, AP2 beta2 appendage fragment, R879A mutant
# Chain of AP-2 complex subunit beta (Homo sapiens) (P63010 whole entry, looked up, the tested form may be a part, one chain of several): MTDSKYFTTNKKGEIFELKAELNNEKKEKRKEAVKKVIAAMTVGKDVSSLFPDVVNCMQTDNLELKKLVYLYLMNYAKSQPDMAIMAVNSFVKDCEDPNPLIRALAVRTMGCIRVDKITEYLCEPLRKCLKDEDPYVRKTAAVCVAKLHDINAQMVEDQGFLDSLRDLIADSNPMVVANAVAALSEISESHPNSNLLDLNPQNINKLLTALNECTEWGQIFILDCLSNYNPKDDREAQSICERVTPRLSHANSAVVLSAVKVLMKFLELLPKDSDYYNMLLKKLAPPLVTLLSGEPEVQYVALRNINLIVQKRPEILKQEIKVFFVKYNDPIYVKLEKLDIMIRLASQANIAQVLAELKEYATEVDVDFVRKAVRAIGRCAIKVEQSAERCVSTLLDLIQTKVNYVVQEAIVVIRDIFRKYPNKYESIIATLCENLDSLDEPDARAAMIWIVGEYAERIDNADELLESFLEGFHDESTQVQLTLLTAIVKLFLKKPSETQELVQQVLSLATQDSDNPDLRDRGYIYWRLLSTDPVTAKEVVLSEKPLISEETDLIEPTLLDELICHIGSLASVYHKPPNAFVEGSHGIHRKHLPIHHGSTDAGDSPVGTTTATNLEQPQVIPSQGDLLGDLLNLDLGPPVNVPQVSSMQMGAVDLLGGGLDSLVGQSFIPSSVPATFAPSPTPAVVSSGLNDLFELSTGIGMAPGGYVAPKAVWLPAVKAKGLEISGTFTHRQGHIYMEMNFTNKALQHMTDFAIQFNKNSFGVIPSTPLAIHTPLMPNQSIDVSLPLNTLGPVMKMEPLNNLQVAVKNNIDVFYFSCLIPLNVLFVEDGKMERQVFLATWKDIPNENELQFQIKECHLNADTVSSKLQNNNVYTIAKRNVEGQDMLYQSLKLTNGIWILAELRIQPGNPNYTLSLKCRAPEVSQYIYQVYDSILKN
# [12] = yeast V-ATPase proton transport modulators, S. cerevisiae, pHLuorin, HTS validation (AID 504600; in the data active means response above about 15%;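 further: plate controls were DMSO for no effect and reference compound for full effect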); conditions: S. cerevisiae pHLuorin cytosolic pH, at 10 µM, stronger effect = higher value
# [13] = test system: anti-desmoglein-3 scFv antibody binding to human DSG3; test: inhibitors of anti-DSG3 scFv binding to DSG3, pilot screen, biochemical, validation compound set, bead-based, flow cytometry (AID 588368); conditions: Protein G beads, DSG3-Fc, scFv-GFP binding, at 10 µM, stronger effect = lower value;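 further: signal is the median channel fluorescence of bead-bound GFP antibody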
# [14] = inhibitors of fungal efflux pumps CDR1, CDR2, MDR1, pilot screen, validation compound set, multiplex, phenotypic (AID 588506;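 active means efflux inhibition above 0.42, the validation set average plus 4 SD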;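 further: Nile Red retained in cells so higher fluorescence means more efflux inhibition; 0 = negative control wells and 1 = enniatin B 25 µM full block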); conditions: S. cerevisiae pump-expressing triplex, Nile Red efflux flow cytometry; at 10 µM; stronger effect = higher value; the pumps come from Candida albicans
# [15] = molecular target: ATP-binding cassette sub-family B member 6 (Homo sapiens) (UniProt Q9NP58); test: ABCB6 transporter inhibitors, pilot screen, K562-ABCB6 cells, flow cytometry, validation set (AID 588550;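 active means inhibition above the screen-wide mean plus 3 SD, about 51%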;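 further: 0% = DMSO wells and 100% = benzethonium chloride 70 µM positive control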); conditions: K562-ABCB6 porphyrin accumulation, 1 h, at 10 µM, stronger effect = higher value
# Chain of ATP-binding cassette sub-family B member 6 (Homo sapiens) (Q9NP58 whole entry, looked up): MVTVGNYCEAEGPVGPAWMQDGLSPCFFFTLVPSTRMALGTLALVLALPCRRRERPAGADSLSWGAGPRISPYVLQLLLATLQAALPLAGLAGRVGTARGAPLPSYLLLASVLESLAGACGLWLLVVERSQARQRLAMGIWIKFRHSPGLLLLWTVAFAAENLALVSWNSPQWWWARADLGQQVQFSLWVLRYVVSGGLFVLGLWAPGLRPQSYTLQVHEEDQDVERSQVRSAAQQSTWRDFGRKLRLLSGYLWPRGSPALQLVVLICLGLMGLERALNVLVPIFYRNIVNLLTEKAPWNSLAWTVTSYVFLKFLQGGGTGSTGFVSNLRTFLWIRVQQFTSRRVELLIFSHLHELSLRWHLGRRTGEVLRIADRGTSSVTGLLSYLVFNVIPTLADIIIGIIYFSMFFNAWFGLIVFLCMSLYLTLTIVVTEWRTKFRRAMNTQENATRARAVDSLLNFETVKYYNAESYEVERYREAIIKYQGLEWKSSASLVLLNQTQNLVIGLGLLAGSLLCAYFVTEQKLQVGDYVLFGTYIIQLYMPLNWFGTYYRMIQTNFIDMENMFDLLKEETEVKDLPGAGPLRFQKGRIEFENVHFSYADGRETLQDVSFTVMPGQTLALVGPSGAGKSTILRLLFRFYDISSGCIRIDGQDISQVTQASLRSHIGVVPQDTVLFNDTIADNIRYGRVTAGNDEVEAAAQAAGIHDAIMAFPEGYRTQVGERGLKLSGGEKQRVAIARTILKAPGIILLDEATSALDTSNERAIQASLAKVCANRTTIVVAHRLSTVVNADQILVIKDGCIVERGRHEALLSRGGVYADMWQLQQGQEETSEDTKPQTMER
# [16] = promoters of myeloid differentiation in arrested cells, primary screen, cell-based, GFP/MAC1 double positive, flow cytometry, validation set (AID 588685;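 active means differentiation response of at least 50%, scaled between solvent and reference control, from cells with both markers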;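 further: compound exposure lasts four days before antibody staining and flow analysis; 0% = DMSO wells and 100% = 5 µM fulvestrant positive control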); conditions: ER-HoxA9 marrow cells, stronger effect = higher value, normalized: vehicle 0, fulvestrant 100
Structure (SMILES),percent of DMSO control GFP [1],GFP response vs DMSO [2],percent response of DMSO control [3],GFP response vs DMSO [4],"GFP response, % of DMSO [5]",double positive events [6],vesicle binding response [6],inhibition [7],superoxide response (% of plate) [8],aptamer binding inhibition [9],response [10],inhibition [11],response [12],binding (% of control) [13],efflux inhibition (fraction of control) [14],inhibition [15],differentiation response [16]
COc1cc(OC)cc(C(C)=O)c1,96% (inactive),91.8% (inactive),95.1% (inactive),99.5% (inactive),104% (inactive),68.7%,149% (inactive),14.2% (inactive),94.5% (inactive),9% (inactive),-14.6% (inactive),-2.85% (inactive),-2.23% (inactive),81.3% (inactive),0 (inactive),5% (inactive),-6.96% (inactive)
COc1ccccc1OCC(O)COC(N)=O (stereo not drawn),93.3% (inactive),131% (inactive),97.9% (inactive),82% (inactive),84.5% (inactive),62.5%,133% (inactive),11.3% (inactive),101% (inactive),1% (inactive),1.55% (inactive),-1.32% (inactive),-1.8% (inactive),101% (inactive),0.01 (inactive),9% (inactive),3.28% (inactive)
CCC[C@@H]1C[C@@H](C(=O)N[C@H]([C@@H](C)O)[C@H]2O[C@H](SC)[C@H](O)[C@@H](O)C2O)N(C)C1 (stereo partly drawn),92.8% (inactive),120% (inactive),97.9% (inactive),80.9% (inactive),90.1% (inactive),66.2%,177% (inactive),3.55% (inactive),99.1% (inactive),5% (inactive),-3.92% (inactive),-1.72% (inactive),3.43% (inactive),106% (inactive),-0.17 (inactive),10% (inactive),-4.09% (inactive)
COc1ccc(NC(=O)Nc2ccc(C(C)C)cc2)cc1,104% (inactive),103% (inactive),101% (inactive),95.9% (inactive),88.6% (inactive),56.2%,126% (inactive),20.4% (inactive),98.7% (inactive),7% (inactive),2.17% (inactive),-5.4% (inactive),-1.78% (inactive),97.3% (inactive),0.03 (inactive),-11% (inactive),2.74% (inactive)
O=C1CC(c2ccc(OCCCCCOc3ccc(C4CC(=O)NC4=O)cc3)cc2)C(=O)N1 (stereo not drawn),105% (inactive),98.3% (inactive),97.8% (inactive),82.8% (inactive),92.9% (inactive),63.3%,1500% (inactive),15.1% (inactive),95% (inactive),3% (inactive),4.67% (inactive),-7.1% (inactive),2.37% (inactive),101% (inactive),0.11 (inactive),11% (inactive),24.7% (inactive)
CCOCCCNCc1cn(-c2ccc(F)cc2F)nc1-c1ccccc1C,103% (inactive),98.3% (inactive),109% (inactive),93.3% (inactive),102% (inactive),61.9%,200% (inactive),-1.49% (inactive),101% (inactive),1% (inactive),-8.93% (inactive),14.5% (inactive),4.59% (inactive),94.2% (inactive),-0.07 (inactive),-10% (inactive),-1.71% (inactive)
COc1ccc2c(=O)c(-c3cnn(-c4ccccc4)c3)c(C)oc2c1,102% (inactive),101% (inactive),99.6% (inactive),115% (inactive),109% (inactive),58.6%,153% (inactive),-2.82% (inactive),91.1% (inactive),4% (inactive),-30.2% (inactive),7% (inactive),1.88% (inactive),103% (inactive),-0.13 (inactive),-336% (inactive),-0.06% (inactive)
CC12CN3CC(C)(CN(C1)C3c1ccc(Cl)cc1Cl)C2=O (stereo not drawn),103% (inactive),98.3% (inactive),112% (inactive),94.7% (inactive),104% (inactive),67.5%,387% (inactive),5.77% (inactive),98.9% (inactive),4% (inactive),-10.5% (inactive),-0.61% (inactive),-0.6% (inactive),95.1% (inactive),-0.01 (inactive),-3% (inactive),-8.55% (inactive)
CN(C)CCC=C1c2ccccc2CCc2ccccc21,93.9% (inactive),105% (inactive),93.9% (inactive),113% (inactive),95.4% (inactive),60.1%,227% (inactive),6.4% (inactive),101% (inactive),2% (inactive),-0.14% (inactive),-8.77% (inactive),6.98% (inactive),101% (inactive),-0.17 (inactive),6% (inactive),-24.8% (inactive)
